# Key:
# Assay in all cases: DAPPL (digital affinity profiling via proximity ligation, sequencing); 10 mM Tris-HCl pH 7.5, 50 mM NaCl, 1 mM DTT, 4% glycerol, room temperature, 30 min; GST-TFs on glutathione beads, 16-mer random dsDNA library, 0.1% formaldehyde crosslink after washing; high values mean tight binding
# [1] = molecular target: T1, FLI1 (Homo sapiens, UniProt Q01543 1-452); settings: protein: recombinant; tags: N-terminal GST; dsDNA, one strand shown
# T1 sequence: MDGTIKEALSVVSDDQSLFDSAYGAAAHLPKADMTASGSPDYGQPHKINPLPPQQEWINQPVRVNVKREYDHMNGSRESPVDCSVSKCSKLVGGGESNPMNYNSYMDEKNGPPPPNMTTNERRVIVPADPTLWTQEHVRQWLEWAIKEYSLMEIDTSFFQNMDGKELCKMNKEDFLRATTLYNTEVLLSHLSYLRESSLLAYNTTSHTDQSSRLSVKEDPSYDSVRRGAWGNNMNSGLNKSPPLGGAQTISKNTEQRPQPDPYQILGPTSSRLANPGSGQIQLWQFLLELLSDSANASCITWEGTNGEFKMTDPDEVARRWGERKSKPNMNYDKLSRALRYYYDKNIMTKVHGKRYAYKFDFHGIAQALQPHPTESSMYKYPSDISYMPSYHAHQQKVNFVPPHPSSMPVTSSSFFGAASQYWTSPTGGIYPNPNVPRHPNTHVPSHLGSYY
# In short: (§1)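 Sequencing on an Illumina NextSeq500 followed washing, crosslinking with 0.1% formaldehyde, proximity ligation (BsaI/T4 ligase, 1 h, 37 °C) and PCR amplification of pools that had been incubated for 30 min at room temperature with 200 nmole of a random double-stranded 16-mer DNA library in Tris/NaCl/DTT/glycerol buffer. Each pool held DNA-barcoded human transcription factors, expressed in yeast as GST fusions and captured on glutathione beads, plus a tag-only sample. Binding signal is a hexamer's read frequency for a factor divided by its frequency in the tag-only sample.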
# [2] = molecular target: T2, ELK1 (Homo sapiens, UniProt P19419 1-428); settings: protein: recombinant; tags: N-terminal GST; dsDNA, one strand shown
# T2 sequence: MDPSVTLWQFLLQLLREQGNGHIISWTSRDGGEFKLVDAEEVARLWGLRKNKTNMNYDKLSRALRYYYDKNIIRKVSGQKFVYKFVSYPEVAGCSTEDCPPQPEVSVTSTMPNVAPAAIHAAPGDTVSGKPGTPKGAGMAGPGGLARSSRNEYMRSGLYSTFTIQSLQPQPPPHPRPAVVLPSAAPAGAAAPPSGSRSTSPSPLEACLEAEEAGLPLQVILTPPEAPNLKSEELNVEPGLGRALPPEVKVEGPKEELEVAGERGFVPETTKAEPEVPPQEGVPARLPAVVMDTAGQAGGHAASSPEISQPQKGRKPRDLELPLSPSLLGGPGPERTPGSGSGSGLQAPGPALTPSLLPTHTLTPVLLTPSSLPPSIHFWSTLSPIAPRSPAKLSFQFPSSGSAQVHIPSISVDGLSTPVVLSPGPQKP
# In short: as §1
# [3] = molecular target: T3, GABPA (Homo sapiens, UniProt Q06546 1-454); settings: protein: recombinant; tags: N-terminal GST; dsDNA, one strand shown
# T3 sequence: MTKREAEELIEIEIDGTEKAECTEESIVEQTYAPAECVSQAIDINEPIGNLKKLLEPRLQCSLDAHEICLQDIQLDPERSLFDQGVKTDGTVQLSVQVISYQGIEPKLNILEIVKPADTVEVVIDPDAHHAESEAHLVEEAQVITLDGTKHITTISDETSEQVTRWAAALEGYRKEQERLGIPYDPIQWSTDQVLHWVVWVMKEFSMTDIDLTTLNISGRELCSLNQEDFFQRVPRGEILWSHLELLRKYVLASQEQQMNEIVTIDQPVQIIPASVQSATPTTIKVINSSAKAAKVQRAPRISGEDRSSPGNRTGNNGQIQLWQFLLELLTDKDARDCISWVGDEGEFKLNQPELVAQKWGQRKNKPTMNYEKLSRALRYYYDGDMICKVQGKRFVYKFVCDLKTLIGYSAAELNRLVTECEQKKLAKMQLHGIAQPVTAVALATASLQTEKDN
# In short: as §1
# [4] = molecular target: T4, ERG (Homo sapiens, UniProt P11308 1-479); settings: protein: recombinant; tags: N-terminal GST; dsDNA, one strand shown
# T4 sequence: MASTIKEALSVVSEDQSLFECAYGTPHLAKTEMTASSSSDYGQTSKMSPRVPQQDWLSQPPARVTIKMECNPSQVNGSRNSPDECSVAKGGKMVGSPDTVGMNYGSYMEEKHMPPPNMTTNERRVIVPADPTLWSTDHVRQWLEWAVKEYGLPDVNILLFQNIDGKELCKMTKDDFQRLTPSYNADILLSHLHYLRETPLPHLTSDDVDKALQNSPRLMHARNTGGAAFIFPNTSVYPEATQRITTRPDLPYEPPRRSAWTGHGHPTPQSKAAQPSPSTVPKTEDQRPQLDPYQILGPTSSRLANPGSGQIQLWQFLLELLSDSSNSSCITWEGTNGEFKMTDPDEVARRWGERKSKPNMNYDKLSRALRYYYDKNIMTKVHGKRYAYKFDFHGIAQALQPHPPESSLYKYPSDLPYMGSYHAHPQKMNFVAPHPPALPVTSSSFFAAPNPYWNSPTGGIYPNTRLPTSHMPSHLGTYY
# In short: as §1
# [5] = molecular target: ELF1 (Homo sapiens, UniProt P32519 1-619); settings: protein: recombinant; tags: N-terminal GST; dsDNA, one strand shown
# Chain of ELF1 (P32519 whole entry): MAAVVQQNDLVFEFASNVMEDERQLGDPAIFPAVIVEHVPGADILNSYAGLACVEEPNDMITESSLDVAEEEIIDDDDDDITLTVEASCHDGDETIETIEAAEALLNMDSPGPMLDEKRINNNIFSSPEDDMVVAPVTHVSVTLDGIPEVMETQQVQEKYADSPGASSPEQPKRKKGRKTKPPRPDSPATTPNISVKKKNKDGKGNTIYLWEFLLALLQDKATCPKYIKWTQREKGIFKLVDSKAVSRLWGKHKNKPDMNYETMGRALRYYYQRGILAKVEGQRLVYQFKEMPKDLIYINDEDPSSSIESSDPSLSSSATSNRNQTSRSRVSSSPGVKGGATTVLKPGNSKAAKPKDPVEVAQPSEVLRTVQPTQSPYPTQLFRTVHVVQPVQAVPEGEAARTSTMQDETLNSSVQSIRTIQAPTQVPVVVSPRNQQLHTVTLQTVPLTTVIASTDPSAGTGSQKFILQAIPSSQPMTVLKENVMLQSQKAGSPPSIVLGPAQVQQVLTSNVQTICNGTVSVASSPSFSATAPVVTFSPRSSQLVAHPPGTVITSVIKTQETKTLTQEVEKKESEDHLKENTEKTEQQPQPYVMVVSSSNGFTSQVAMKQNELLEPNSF
# In short: as §1
# [6] = molecular target: T5, EHF (Homo sapiens, UniProt Q9NZC4 1-300); settings: protein: recombinant; tags: N-terminal GST; dsDNA, one strand shown
# T5 sequence: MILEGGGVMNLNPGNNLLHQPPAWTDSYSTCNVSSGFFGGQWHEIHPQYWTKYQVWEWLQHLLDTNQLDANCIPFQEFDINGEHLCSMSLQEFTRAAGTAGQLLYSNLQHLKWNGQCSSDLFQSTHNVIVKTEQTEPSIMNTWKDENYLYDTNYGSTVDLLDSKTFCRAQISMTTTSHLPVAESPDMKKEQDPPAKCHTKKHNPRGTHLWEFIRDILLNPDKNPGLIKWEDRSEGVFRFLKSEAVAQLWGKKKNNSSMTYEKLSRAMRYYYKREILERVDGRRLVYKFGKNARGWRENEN
# In short: as §1
# [7] = molecular target: SPI1 (Homo sapiens, UniProt P17947 1-270); settings: protein: recombinant; tags: N-terminal GST; dsDNA, one strand shown
# In short: as §1
# [8] = molecular target: SPIB (Homo sapiens, UniProt Q01892 1-262); settings: protein: recombinant; tags: N-terminal GST; dsDNA, one strand shown
# Chain of SPIB (Q01892 whole entry): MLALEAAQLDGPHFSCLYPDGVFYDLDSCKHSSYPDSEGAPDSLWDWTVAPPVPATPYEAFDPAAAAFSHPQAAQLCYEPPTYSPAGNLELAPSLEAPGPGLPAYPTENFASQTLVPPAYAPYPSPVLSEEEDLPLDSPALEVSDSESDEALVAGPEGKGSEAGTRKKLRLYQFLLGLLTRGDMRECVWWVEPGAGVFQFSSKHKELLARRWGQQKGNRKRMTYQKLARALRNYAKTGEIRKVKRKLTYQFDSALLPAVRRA
# In short: as §1
# [9] = molecular target: T6, ELK3 (Homo sapiens, UniProt P41970 1-407); settings: protein: recombinant; tags: N-terminal GST; dsDNA, one strand shown
# T6 sequence: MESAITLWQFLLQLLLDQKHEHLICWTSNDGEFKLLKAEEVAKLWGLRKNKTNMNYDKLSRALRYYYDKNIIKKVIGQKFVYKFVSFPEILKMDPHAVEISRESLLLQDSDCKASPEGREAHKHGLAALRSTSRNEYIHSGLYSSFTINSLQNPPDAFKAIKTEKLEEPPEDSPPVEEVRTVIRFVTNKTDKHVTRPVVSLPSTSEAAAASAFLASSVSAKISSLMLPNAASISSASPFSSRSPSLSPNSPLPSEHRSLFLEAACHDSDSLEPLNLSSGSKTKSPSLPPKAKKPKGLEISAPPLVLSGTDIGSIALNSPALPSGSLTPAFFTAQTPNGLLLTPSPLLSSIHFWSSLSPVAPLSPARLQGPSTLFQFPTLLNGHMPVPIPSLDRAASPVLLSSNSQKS
# In short: as §1
# [10] = molecular target: T7, FEV (Homo sapiens, UniProt Q99581 1-238); settings: protein: recombinant; tags: N-terminal GST; dsDNA, one strand shown
# T7 sequence: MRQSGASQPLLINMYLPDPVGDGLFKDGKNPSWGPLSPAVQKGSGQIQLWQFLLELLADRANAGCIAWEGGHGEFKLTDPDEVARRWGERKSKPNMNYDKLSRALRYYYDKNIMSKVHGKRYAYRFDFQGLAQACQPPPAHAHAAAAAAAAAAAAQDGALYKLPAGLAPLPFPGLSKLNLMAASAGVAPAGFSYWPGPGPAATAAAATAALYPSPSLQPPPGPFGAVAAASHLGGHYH
# In short: as §1
# [11] = molecular target: ETV5 (Homo sapiens, UniProt P41161 1-510); settings: protein: recombinant; tags: N-terminal GST; dsDNA, one strand shown
# Chain of ETV5 (P41161 whole entry): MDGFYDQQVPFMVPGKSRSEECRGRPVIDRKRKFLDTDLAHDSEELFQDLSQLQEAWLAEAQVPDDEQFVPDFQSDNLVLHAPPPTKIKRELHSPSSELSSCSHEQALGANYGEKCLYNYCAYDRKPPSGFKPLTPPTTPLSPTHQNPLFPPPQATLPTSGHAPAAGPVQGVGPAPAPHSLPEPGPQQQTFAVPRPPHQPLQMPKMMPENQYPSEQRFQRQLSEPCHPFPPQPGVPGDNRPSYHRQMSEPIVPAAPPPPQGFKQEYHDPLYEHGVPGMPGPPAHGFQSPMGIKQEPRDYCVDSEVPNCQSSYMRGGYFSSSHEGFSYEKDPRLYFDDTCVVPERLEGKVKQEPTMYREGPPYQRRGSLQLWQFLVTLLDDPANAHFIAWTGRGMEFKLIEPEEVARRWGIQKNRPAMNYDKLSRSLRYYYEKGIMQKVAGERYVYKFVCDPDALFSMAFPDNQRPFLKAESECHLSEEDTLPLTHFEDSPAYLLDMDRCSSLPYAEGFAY
# In short: as §1
# [12] = molecular target: HSF1 (Homo sapiens, UniProt Q00613 1-529); settings: protein: recombinant; tags: N-terminal GST; chain copies: 3; dsDNA, one strand shown
# Chain of HSF1 (Q00613 whole entry): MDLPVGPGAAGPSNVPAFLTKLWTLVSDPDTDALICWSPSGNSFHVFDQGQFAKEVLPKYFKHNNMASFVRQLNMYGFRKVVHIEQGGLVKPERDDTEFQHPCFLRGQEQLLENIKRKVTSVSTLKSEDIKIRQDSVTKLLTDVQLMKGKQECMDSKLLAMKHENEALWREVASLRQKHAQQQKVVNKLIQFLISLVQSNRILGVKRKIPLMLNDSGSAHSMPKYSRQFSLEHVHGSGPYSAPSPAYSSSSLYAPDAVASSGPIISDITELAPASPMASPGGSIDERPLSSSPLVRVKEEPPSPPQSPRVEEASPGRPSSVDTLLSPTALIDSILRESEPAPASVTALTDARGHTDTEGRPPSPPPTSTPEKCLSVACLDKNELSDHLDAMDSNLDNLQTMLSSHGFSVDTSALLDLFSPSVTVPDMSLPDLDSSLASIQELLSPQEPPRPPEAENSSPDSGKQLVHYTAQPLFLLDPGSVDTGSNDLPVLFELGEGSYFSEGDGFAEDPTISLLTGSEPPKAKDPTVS
# In short: as §1
# [13] = molecular target: T8, SPIC (Homo sapiens, UniProt Q8N5J4 1-248); settings: protein: recombinant; tags: N-terminal GST; dsDNA, one strand shown
# T8 sequence: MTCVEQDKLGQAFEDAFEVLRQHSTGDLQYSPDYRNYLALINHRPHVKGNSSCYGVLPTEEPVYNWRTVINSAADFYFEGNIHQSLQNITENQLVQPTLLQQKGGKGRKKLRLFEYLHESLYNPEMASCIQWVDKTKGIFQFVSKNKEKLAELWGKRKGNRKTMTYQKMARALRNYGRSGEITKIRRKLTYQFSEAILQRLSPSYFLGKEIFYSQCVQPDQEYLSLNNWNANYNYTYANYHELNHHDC
# In short: as §1
# [14] = molecular target: ELF4 (Homo sapiens, UniProt Q99607 1-663); settings: protein: recombinant; tags: N-terminal GST; dsDNA, one strand shown
# Chain of ELF4 (Q99607 whole entry): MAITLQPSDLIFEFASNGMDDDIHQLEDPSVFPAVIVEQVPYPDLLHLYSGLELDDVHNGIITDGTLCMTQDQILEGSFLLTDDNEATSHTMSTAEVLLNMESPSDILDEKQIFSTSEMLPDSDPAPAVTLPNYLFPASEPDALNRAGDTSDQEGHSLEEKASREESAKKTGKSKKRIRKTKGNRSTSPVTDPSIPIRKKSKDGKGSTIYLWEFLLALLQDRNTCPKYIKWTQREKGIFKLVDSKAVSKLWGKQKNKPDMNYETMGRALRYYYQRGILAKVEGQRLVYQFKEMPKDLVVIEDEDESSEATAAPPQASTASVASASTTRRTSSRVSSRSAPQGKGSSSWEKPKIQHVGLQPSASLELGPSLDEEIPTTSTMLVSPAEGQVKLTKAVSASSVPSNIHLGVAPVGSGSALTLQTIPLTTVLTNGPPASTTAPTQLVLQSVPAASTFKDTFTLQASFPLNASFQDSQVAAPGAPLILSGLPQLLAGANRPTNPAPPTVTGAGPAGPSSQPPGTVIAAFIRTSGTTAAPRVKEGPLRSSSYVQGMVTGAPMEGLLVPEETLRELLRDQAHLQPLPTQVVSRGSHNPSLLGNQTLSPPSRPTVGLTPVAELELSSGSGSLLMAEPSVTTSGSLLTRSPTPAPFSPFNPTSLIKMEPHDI
# In short: as §1
# [15] = molecular target: T9, ELK4 (Homo sapiens, UniProt P28324-2 1-405); settings: protein: recombinant; tags: N-terminal GST; dsDNA, one strand shown
# T9 sequence: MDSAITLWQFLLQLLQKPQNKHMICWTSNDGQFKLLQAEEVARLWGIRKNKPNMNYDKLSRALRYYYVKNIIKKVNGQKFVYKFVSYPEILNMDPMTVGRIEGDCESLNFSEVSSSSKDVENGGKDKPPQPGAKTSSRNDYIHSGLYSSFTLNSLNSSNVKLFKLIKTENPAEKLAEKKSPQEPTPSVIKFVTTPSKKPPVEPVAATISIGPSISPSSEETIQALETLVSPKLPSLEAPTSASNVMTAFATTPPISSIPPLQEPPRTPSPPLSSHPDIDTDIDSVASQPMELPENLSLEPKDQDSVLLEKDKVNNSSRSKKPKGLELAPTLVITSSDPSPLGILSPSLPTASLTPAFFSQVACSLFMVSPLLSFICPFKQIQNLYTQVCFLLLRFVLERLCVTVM
# In short: as §1
# [16] = molecular target: T10, ETV2 (Homo sapiens, UniProt O00321 1-342); settings: protein: recombinant; tags: N-terminal GST; dsDNA, one strand shown
# T10 sequence: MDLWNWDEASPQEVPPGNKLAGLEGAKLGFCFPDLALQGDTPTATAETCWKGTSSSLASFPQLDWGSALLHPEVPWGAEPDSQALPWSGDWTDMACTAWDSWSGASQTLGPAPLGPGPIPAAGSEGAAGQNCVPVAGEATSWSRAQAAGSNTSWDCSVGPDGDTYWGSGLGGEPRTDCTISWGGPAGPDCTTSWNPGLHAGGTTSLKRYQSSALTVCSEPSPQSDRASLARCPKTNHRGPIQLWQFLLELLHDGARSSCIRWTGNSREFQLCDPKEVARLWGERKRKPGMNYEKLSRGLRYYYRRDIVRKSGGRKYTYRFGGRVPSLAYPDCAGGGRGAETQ
# In short: as §1
# [17] = molecular target: T11, ELF3 (Homo sapiens, UniProt P78545 1-371); settings: protein: recombinant; tags: N-terminal GST; dsDNA, one strand shown
# T11 sequence: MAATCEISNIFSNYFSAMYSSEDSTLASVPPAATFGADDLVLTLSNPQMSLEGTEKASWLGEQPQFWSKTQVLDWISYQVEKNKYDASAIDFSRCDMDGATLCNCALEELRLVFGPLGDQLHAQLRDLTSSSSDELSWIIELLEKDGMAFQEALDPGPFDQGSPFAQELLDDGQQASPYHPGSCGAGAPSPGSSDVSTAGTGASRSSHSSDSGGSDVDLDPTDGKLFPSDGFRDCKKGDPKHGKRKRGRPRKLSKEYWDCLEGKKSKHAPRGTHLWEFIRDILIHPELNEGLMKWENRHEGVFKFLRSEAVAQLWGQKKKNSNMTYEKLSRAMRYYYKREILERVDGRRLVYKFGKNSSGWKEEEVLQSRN
# In short: as §1
# [18] = molecular target: CRX (Homo sapiens, UniProt O43186 1-299); settings: protein: recombinant; tags: N-terminal GST; dsDNA, one strand shown
# Chain of CRX (O43186 whole entry): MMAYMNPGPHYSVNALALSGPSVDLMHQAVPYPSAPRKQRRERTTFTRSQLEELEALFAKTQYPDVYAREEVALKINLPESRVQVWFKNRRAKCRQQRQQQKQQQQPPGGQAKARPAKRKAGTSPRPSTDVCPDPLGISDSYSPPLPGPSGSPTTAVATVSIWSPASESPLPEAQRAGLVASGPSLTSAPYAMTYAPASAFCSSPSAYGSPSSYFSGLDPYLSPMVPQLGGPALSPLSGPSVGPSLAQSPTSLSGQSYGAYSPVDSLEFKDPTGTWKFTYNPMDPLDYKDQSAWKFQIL
# In short: as §1
# [19] = molecular target: ETV1 (Homo sapiens, UniProt P50549 1-477); settings: protein: recombinant; tags: N-terminal GST; dsDNA, one strand shown
# Chain of ETV1 (P50549 whole entry): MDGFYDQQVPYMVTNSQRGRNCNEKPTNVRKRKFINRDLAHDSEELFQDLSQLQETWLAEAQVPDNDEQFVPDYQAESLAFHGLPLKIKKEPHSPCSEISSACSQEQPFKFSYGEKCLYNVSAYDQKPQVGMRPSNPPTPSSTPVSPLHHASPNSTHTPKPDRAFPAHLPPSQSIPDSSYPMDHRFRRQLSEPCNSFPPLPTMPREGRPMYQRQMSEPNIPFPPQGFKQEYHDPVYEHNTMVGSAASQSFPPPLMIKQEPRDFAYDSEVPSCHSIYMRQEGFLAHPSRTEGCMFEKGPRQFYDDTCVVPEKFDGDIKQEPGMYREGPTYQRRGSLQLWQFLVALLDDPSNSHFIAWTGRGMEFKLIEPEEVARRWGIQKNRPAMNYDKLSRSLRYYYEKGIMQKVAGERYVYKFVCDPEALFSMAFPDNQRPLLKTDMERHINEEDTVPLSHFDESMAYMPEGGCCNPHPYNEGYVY
# In short: as §1
sequence,measurement,setting,value
AATACC,binding signal,[1],"1.25 fold enrichment (6-mer frequency, TF over GST control)"
same,binding signal,[2],"1.09 fold enrichment (6-mer frequency, TF over GST control)"
same,binding signal,[3],"1.09 fold enrichment (6-mer frequency, TF over GST control)"
same,binding signal,[4],"1.21 fold enrichment (6-mer frequency, TF over GST control)"
same,binding signal,[5],"1.19 fold enrichment (6-mer frequency, TF over GST control)"
same,binding signal,[6],"1.19 fold enrichment (6-mer frequency, TF over GST control)"
same,binding signal,[7],"1.14 fold enrichment (6-mer frequency, TF over GST control)"
same,binding signal,[8],"1.16 fold enrichment (6-mer frequency, TF over GST control)"
same,binding signal,[9],"1.25 fold enrichment (6-mer frequency, TF over GST control)"
same,binding signal,[10],"1.23 fold enrichment (6-mer frequency, TF over GST control)"
same,binding signal,[11],"1.13 fold enrichment (6-mer frequency, TF over GST control)"
same,binding signal,[12],"1.19 fold enrichment (6-mer frequency, TF over GST control)"
same,binding signal,[13],"1.15 fold enrichment (6-mer frequency, TF over GST control)"
same,binding signal,[14],"1.1 fold enrichment (6-mer frequency, TF over GST control)"
same,binding signal,[15],"1.11 fold enrichment (6-mer frequency, TF over GST control)"
same,binding signal,[16],"1.17 fold enrichment (6-mer frequency, TF over GST control)"
same,binding signal,[17],"1.12 fold enrichment (6-mer frequency, TF over GST control)"
same,binding signal,[18],"1.44 fold enrichment (6-mer frequency, TF over GST control)"
same,binding signal,[19],"1.22 fold enrichment (6-mer frequency, TF over GST control)"

# Reference: publication PMC7862700, “An all-to-all approach to the identification of sequence-specific readers for epigenetic DNA modifications on cytosine”
